Results: PubChem BioAssay AID371 (SRMLSC, 2006)
The campaign covered roughly 3,300 compounds. About 280 (8.5%) were called active.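 The calls were made as follows: active = mean growth inhibition over the two runs of 50% or more; inactive = mean growth inhibition under 50%.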 The full list was thinned out, with actives kept by preference.

assay: A549 NSCLC cell proliferation inhibitors – ATP luminescence, human non-small cell lung line, primary screen (AID 371); conditions: at 10 µM, stronger effect = higher value;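 also: compound exposure lasted 72 h before the ATP read; 0% = untreated cell signal and 100% = no luminescence left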

Growth inhibition, inactive:
OC1(C2(O)CC(c3ccccc3)ON2)CCCCC1 (stereo not given) 19.6%
COc1ccc(Oc2nc3c(c(=O)n(C)c(=O)n3C)n2Cc2cccc(OC)c2)cc1 27.7%
COc1ccc2nc(SCC(=O)O)nc(C)c2c1 -2.56%
CCCCCC(=O)N1CC2(CC)CN(C(=O)CCCCC)CC(CC)(C1)C2=O 14.3%
O=C(Oc1oc(-c2ccco2)nc1C=Nc1ccccc1)c1ccco1 35.2%
Cc1sc(-n2c(C)ccc2C)c(C#N)c1C -0.27%
CCCCOc1ccc(C(=O)CCN2CCCCC2)cc1 -1.37%
COc1cc(NC2=CC(=O)CC(C)(C)C2)cc(OC)c1OC 3.91%
Cc1cccc(-c2nc(C#N)c(NC3CCCCC3)o2)c1 34.3%
Cc1nn(CC(N)=O)c(=O)c2ccccc12 25.7%
CSc1nc(NC(C)=O)nc(C)c1Cl 3.88%
Cn1c(=O)n(CCC(=O)O)c2ccccc21 1.48%
CCCCOC(=O)CSC1=C(C#N)C(c2ccc3c(c2)OCO3)CC(=O)N1 (stereo not given) 40.3%
CC1CCc2cc(F)cc3c(O)c(C(=O)Nc4cnccn4)c(=O)n1c23 (stereo not given) 26.4%
CC(C(=O)N1CCCCC1)N1C(=O)c2ccccc2C1=O (stereo not given) -14.3%
Clc1ccc2[nH]c3c(NCCN4CCOCC4)ncnc3c2c1 34.3%
CCOC(=O)c1c(CN2CCCCC2)oc2ccc(OC)cc12 5.15%
Oc1ccccc1CNn1cnnc1 7.07%
Cc1ccc2[nH]c3c(N4CCOCC4)ncnc3c2c1 34.7%
COc1cccc(N2CCN(C3CC(=O)N(c4cccc(Cl)c4)C3=O)CC2)c1 (stereo not given) 4.23%
O=C(O)CC(SCc1ccc(C(=O)O)o1)C(=O)O (stereo not given) -5.57%
CS(=O)(=O)c1ccc2nc(NC(NC(=O)c3ccco3)(C(F)(F)F)C(F)(F)F)sc2c1 29.9%
O=c1/c(=C\c2cccn2-c2ccccc2)sc2nc3ccccc3n12 26.5%
Cc1ccc(C(=O)C2=C(O)C(=O)N(c3ncccn3)C2c2ccc(Cl)cc2)o1 (stereo not given) -6.83%
O=C(c1cncc(Br)c1)N1CCCc2ccccc21 8.54%
COc1cc(-c2nn3c(-c4ccccn4)nnc3s2)cc(OC)c1OC -8.06%
CCOC(=O)N1CCN(C2OC(=O)c3ccccc32)CC1 (stereo not given) -1.65%
CNC(=O)c1cc2c(ccc3ccccc32)oc1=N 9.88%
Cc1ccc2[nH]c3c(c2c1)CCCC3C(N)=O (stereo not given) 0.63%
CC(C)(C)OC(=O)N1CC=C2C(C#N)=C(N)C(C#N)(C#N)[C@H](c3cccnc3)[C@H]2C1 9.35%
Cn1c(=O)c2c(nc(NCc3ccco3)n2CCc2ccccc2)n(C)c1=O 34.5%
O=C(O)c1ccc(COc2c(F)c(F)c(F)c(F)c2F)o1 3.65%
Cc1c(/C(O)=C2\C(=O)C(=O)N(CCN(C)C)C2c2cccs2)cnn1-c1ccccc1 (stereo not given) 0.12%
O=C(c1ccccc1F)N1CCC(N2CCCCCC2)CC1 2.62%
COc1ccc(-c2coc3cc(O)cc(O)c3c2=O)cc1 21.9%
c1ccc(-n2c(Cc3cccnc3)nc3cnccc32)cc1 -4.36%
Cc1ccc(/C(O)=C2/C(=O)C(=O)N(Cc3ccco3)C2c2cccs2)cc1 (stereo not given) -0.53%
CN1CCN(C2=Nc3ccccc3Oc3ccc(Cl)cc32)CC1 18.5%
COC(=O)c1ccn(C(=O)c2ccc(Cl)cc2)n1 3.19%
COc1ccc(Nc2nnc(C)c3ccccc23)cc1C(N)=O -0.95%
CCOC(=O)c1[nH]c2ccc(Br)cc2c1NC(=O)CCN1CCC(C(=O)OCC)CC1 41.5%
CCOC(=O)CSc1nc(C)c(C(C)=O)cc1C#N 7.6%
C#CC1CN(Cc2ccccc2)CC(C#C)N1C (stereo not given) 4.27%
COc1ccc(-c2oc3ncn4nc(COc5ccccc5)nc4c3c2-c2ccc(OC)cc2)cc1 10.6%
COc1ccc(Cn2c(N)c(C#N)c3nc4ccccc4nc32)cc1OC 11.7%
N#Cc1nc(COc2ccc(Cl)cc2)oc1N1CCN(Cc2ccccc2)CC1 21.8%
CCCCC(=O)C1CCN(Cc2ccccc2)CC1 -7.27%
CCOc1ccc(C2=Nn3c(nnc3-c3cccnc3)SC2)cc1 22.4%
CC(C)(C)NCc1cc2ccccc2[nH]c1=O 4.01%
CN1CCc2c(C#N)c(N3CCCCC3)nc(N3CCOCC3)c2C1 3.07%
O=C(COc1ccccc1)Nc1ccc(-c2nnc(-c3ccco3)o2)cc1 -6.02%
COc1ccc2c(c1)[nH]c1c(=O)n(CC3CCCO3)cnc12 (stereo not given) 8.24%
CN(C)C(CN1C(=O)C2CC=CCC2C1=O)c1cn(C)c2ccccc12 (stereo not given) -4.21%
COC(=O)c1ccc(=O)n(Cc2ccc3c(c2)OCO3)c1 8.75%
CCn1cc(/C=N/O)c(C)n1 -8.38%
CCn1cc(C(=O)NCC2CCCO2)c(=O)c2cc(F)c(N3CCN(C)CC3)cc21 (stereo not given) -0.9%
C=COC(=O)CSc1nc(-c2cccs2)ccc1C#N 5.33%
CN1CCN(Cc2c(O)ccc3c(-c4ccccc4)cc(=O)oc23)CC1 8.11%
Cc1ccc2c(c1)[C@@H]1CN(C)CC[C@@H]1N2S(=O)(=O)c1ccc(F)cc1 10.7%
CN(C)/C=C1\N=C(c2ccc(Cl)cc2Cl)OC1=O 19.7%
CCC1=Nc2ccccc2NC2=C1C(=O)CCC2 1%
CCN(CC)CCNC(=O)c1cc(S(C)(=O)=O)ccc1OC -4.61%
CCOc1ccc(/C(O)=C2/C(=O)C(=O)N(c3nc(C)c(C)s3)C2c2ccco2)cc1 (stereo not given) 18.5%
c1cncc(Oc2cccc(Oc3cccnc3)c2)c1 20.7%
CCN(CC)CCNC(=O)c1ccccc1N 2.63%
COc1cc2nc(N3CCN(C(=O)C4CCCO4)CC3)nc(N)c2cc1OC (stereo not given) 15.4%
CC(C)OC(=O)C(C#N)c1nc2ccccc2nc1N1CCCC1 (stereo not given) 18.3%
Nc1ncnc2nc(SCc3ccccc3)[nH]c12 13.6%
Cn1c[n+](C)cc1/C=N/O -3.08%
Cc1ccc(C(=O)C2=C(O)C(=O)N(c3ncccn3)C2c2cccc(Cl)c2)o1 (stereo not given) -5.18%
CN1CC2(C)CN(C(c3ccccc3)c3ccccc3)CC(C)(C1)C2O (stereo not given) 6.36%
Cn1c2ccccc2c2nn(-c3ccccc3)c(=O)cc21 12.4%
COc1ccccc1NC(=O)C1=C(C)NC(SCC(=O)c2ccc(C)cc2)=C(C#N)C1c1ccco1 (stereo not given) 18.3%
CCNC(=O)COn1c(SCC(=O)NCC)nc2ccccc2c1=O -0.37%
CCn1c(SCC(=O)Nc2ccccc2C(=O)OC)nnc1-c1ccc(N)cc1 -4.2%
COc1cccc(-c2nc(N3CCN(Cc4ccccc4)CC3)c3ccccc3n2)c1O 6.86%
CCOC(=O)C1=C(C)NC(=O)C1CC(=O)Nc1ccccc1 (stereo not given) -0.76%

Growth inhibition, active:
CC[C@H](C)C(=O)O[C@H]1C[C@@H](C)C=C2C=C[C@H](C)[C@H](CC[C@@H]3C[C@@H](O)CC(=O)O3)[C@H]21 64.9%
COc1cc(/C=C/C(=O)CC(=O)/C=C/c2ccc(O)c(OC)c2)ccc1O 75.3%
CCOc1cccc(-c2nnc3sc(-c4cc(OC)c(OC)c(OC)c4)nn23)c1 53.3%
CCC1CCCCN1c1nc(-c2ccncc2)nc2ccccc12 (stereo not given) 74.9%
C=CCNc1nc(NCc2ccccc2)c(C#N)c2c1CN(C)CC2 70.9%
N#CC1=C(N)C(C#N)(C#N)[C@H](c2ccncc2)[C@H]2CN(C(=O)OCc3ccccc3)CC=C12 57.7%
CCCCCCc1cc2cc(-c3nnc(-c4ccccc4O)o3)c(=O)oc2cc1O 95%
Cc1nc2sccn2c(=O)c1CCN1CCC(=C(c2ccc(F)cc2)c2ccc(F)cc2)CC1 92.5%
CCCC(=O)N1CCN(c2nc(CC(C)C)c3c(c2C#N)CCC3)CC1 53.8%
Cc1ccc(-n2ncc3c(NCc4ccc5c(c4)OCO5)ncnc32)c(C)c1 52.8%
C=CCOC(=O)C1=C(C)NC(SCC(=O)N(CC)CC)=C(C#N)C1c1ccccc1 (stereo not given) 51.2%
Fc1ccc2[nH]c3c(N4CCN(Cc5ccc6c(c5)OCO6)CC4)ncnc3c2c1 83.3%
O=c1[nH]c(-c2ccccn2)nc2ccccc12 57.6%
CCSc1nnc(NC(=O)NC(CC)(C(F)(F)F)C(F)(F)F)s1 82.1%
Nc1nc(F)nc2c1ncn2[C@@H]1O[C@H](CO)[C@@H](O)[C@@H]1O 73.1%
COC(=O)Nc1nc2ccc(C(=O)c3ccccc3)cc2[nH]1 55.8%
C[C@]12CC[C@@H]3c4ccc(OC(=O)c5ccccc5)cc4CC[C@H]3[C@@H]1CC[C@@H]2O 73.8%
COc1cccc(-c2nc(NCC3CCCO3)c3ccccc3n2)c1O (stereo not given) 83.8%
